This is an account of results in article PMC7862700, “An all-to-all approach to the identification of sequence-specific readers for epigenetic DNA modifications on cytosine”.

Test in all cases: DAPPL (digital affinity profiling via proximity ligation, sequencing); 10 mM Tris-HCl pH 7.5, 50 mM NaCl, 1 mM DTT, 4% glycerol, room temperature, 30 min; GST-TFs on glutathione beads, 16-mer random dsDNA library, 0.1% formaldehyde crosslink after washing; high values mean tight binding
One assay deals with T1, FEV (Homo sapiens, UniProt Q99581 1-238).
T1 sequence: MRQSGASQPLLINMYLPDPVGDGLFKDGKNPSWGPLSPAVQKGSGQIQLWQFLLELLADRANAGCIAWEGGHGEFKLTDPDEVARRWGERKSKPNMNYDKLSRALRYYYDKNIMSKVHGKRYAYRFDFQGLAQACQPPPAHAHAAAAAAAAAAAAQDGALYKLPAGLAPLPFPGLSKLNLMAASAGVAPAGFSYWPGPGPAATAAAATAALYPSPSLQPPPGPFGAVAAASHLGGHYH
Particulars: protein: recombinant; tags: N-terminal GST; dsDNA, one strand shown. Put shortly:
(§1)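 Sequencing on an Illumina NextSeq500 followed washing, crosslinking with 0.1% formaldehyde, proximity ligation (BsaI/T4 ligase, 1 h, 37 °C) and PCR amplification of pools that had been incubated for 30 min at room temperature with 200 nmole of a random double-stranded 16-mer DNA library in Tris/NaCl/DTT/glycerol buffer. Each pool held DNA-barcoded human transcription factors, expressed in yeast as GST fusions and captured on glutathione beads, plus a tag-only sample. Binding signal is a hexamer's read frequency for a factor divided by its frequency in the tag-only sample.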

The target in the next assay is ETV5 (Homo sapiens, UniProt P41161 1-510). As to conditions: protein: recombinant; tags: N-terminal GST; dsDNA, one strand shown. Put shortly: as §1
Another assay concerns the target HSF1 (Homo sapiens, UniProt Q00613 1-529). Particulars: protein: recombinant; tags: N-terminal GST; chain copies: 3; dsDNA, one strand shown. Put shortly:
as §1

Another assay concerns the target T2, SPIC (Homo sapiens, UniProt Q8N5J4 1-248).
T2 sequence: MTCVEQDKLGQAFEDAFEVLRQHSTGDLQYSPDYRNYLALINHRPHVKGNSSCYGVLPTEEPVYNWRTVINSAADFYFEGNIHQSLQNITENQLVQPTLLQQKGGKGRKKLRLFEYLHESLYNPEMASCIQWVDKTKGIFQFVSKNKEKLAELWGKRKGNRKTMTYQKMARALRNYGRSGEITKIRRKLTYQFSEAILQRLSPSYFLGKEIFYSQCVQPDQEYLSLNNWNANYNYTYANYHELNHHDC
Particulars: protein: recombinant; tags: N-terminal GST; dsDNA, one strand shown. Put shortly:
as §1

In another assay the target is ELF4 (Homo sapiens, UniProt Q99607 1-663). As to conditions: protein: recombinant; tags: N-terminal GST; dsDNA, one strand shown. The method, boiled down: as §1
The target of a further assay is T3, ELK4 (Homo sapiens, UniProt P28324-2 1-405).
T3 sequence: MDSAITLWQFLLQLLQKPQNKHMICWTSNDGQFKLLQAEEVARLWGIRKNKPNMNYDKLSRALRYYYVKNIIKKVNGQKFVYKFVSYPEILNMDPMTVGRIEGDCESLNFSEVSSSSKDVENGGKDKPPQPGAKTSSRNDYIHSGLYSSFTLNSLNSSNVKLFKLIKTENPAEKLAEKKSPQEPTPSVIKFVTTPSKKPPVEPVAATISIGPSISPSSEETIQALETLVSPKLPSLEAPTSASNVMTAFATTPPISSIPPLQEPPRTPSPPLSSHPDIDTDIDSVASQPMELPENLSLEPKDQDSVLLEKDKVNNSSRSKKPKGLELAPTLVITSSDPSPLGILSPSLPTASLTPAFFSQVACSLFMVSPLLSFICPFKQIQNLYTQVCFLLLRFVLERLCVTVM
Particulars: protein: recombinant; tags: N-terminal GST; dsDNA, one strand shown. The method, boiled down: as §1

Another assay concerns the target T4, ETV2 (Homo sapiens, UniProt O00321 1-342).
T4 sequence: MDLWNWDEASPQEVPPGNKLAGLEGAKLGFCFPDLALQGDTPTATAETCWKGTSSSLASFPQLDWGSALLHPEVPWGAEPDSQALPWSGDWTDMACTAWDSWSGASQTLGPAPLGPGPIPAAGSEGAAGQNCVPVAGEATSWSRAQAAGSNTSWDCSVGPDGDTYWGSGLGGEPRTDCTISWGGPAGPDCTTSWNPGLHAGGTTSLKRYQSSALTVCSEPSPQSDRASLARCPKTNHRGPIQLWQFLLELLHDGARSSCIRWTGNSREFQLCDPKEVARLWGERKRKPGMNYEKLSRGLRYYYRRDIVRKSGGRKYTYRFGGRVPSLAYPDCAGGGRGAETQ
As to conditions: protein: recombinant; tags: N-terminal GST; dsDNA, one strand shown. Put shortly:
as §1

In another assay the target is T5, ELF3 (Homo sapiens, UniProt P78545 1-371).
T5 sequence: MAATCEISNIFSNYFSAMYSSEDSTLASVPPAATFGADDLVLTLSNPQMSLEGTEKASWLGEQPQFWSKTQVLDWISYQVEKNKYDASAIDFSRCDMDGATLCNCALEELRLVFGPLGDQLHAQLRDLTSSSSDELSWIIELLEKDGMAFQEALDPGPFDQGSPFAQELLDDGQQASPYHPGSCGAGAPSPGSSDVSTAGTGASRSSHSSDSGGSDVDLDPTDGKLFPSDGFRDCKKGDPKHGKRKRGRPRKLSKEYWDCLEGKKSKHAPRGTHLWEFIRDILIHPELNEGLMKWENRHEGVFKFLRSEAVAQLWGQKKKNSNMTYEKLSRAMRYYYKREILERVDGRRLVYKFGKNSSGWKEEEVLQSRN
As to conditions: protein: recombinant; tags: N-terminal GST; dsDNA, one strand shown. Put shortly: as §1

Another assay concerns the target CRX (Homo sapiens, UniProt O43186 1-299). Particulars: protein: recombinant; tags: N-terminal GST; dsDNA, one strand shown. Put shortly:
as §1

The target in another assay is ETV1 (Homo sapiens, UniProt P50549 1-477). Particulars: protein: recombinant; tags: N-terminal GST; dsDNA, one strand shown. Put shortly:
as §1

A further assay has as its target T6, ERF (Homo sapiens, UniProt P50548 1-548).
T6 sequence: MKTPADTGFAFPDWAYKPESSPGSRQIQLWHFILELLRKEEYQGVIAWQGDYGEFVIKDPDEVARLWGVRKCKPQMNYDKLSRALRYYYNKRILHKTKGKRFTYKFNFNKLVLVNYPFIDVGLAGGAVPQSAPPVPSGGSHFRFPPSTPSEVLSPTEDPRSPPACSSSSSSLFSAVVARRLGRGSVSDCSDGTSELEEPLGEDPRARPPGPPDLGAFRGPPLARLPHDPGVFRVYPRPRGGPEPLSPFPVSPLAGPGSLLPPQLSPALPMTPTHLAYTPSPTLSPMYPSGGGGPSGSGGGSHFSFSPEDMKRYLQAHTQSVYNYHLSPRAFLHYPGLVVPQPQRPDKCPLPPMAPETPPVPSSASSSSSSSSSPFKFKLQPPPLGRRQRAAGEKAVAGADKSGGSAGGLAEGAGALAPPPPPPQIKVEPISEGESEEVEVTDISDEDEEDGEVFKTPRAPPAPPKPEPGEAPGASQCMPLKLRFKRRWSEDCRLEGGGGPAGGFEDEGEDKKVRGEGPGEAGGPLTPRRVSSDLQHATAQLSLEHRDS
As to conditions: protein: recombinant; tags: N-terminal GST; dsDNA, one strand shown. The method, boiled down:
as §1

The target in a further assay is T7, ETV3L (Homo sapiens, UniProt Q6ZN32 1-361).
T7 sequence: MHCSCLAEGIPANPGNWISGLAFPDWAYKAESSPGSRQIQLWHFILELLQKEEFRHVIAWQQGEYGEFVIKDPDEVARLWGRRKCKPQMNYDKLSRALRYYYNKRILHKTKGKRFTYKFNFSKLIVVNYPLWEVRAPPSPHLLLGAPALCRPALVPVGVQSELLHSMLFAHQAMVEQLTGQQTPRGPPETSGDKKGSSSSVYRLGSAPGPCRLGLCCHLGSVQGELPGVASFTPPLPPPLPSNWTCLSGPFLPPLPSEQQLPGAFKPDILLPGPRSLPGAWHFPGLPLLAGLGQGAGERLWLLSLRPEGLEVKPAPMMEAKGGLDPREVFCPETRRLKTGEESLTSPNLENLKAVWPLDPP
As to conditions: protein: recombinant; tags: N-terminal GST; dsDNA, one strand shown. Put shortly:
as §1

The next assay has as its target T8, ETS2 (Homo sapiens, UniProt P15036 1-469).
T8 sequence: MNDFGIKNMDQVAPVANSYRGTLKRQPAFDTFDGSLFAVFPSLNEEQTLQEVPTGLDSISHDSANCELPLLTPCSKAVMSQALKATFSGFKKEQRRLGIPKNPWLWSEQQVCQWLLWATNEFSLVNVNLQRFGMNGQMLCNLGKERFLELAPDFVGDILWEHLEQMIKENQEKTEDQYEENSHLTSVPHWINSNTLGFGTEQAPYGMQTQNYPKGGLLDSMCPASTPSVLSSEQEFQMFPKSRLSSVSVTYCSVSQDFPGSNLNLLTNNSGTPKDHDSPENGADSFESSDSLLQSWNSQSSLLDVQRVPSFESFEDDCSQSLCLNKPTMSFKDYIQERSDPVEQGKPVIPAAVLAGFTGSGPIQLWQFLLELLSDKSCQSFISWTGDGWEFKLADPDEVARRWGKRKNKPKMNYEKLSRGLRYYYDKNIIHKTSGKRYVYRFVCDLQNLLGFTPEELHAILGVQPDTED
As to conditions: protein: recombinant; tags: N-terminal GST; dsDNA, one strand shown. Put shortly: as §1

A further assay concerns the target T9, SPDEF (Homo sapiens, UniProt O95238 1-335).
T9 sequence: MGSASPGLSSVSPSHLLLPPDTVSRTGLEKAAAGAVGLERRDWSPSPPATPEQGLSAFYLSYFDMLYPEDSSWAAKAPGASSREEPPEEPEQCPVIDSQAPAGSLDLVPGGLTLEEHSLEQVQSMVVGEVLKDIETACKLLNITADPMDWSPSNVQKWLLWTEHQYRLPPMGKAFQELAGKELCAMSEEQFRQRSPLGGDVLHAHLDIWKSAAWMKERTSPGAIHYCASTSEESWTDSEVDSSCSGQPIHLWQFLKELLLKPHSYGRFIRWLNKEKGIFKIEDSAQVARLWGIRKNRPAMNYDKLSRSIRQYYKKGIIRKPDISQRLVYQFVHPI
As to conditions: protein: recombinant; tags: N-terminal GST; dsDNA, one strand shown. The method, boiled down:
as §1

Another assay has as its target T10, ETV7 (Homo sapiens, UniProt Q9Y603 1-341).
T10 sequence: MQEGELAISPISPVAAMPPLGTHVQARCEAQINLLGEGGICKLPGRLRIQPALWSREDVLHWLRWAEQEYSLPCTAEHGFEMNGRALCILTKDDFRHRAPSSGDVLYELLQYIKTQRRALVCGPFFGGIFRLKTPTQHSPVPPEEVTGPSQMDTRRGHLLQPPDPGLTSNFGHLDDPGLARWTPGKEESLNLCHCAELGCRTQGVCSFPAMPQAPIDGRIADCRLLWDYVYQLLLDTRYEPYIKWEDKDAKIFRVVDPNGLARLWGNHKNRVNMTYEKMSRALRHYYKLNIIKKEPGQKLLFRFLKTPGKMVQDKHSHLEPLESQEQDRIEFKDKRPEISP
As to conditions: protein: recombinant; tags: N-terminal GST; dsDNA, one strand shown. The method, boiled down:
as §1

A further assay has as its target T11, ELF5 (Homo sapiens, UniProt Q9UKW6-2 1-255).
T11 sequence: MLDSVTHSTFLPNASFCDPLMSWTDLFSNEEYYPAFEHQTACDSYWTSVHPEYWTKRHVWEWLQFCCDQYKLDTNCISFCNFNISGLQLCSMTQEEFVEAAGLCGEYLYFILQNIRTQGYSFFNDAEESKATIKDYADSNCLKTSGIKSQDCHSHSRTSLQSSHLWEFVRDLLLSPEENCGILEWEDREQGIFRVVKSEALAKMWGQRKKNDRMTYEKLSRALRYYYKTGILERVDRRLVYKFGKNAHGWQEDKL
Particulars: protein: recombinant; tags: N-terminal GST; dsDNA, one strand shown. Put shortly:
as §1

A further assay has as its target T12, ETV3 (Homo sapiens, UniProt P41162-2 1-143).
T12 sequence: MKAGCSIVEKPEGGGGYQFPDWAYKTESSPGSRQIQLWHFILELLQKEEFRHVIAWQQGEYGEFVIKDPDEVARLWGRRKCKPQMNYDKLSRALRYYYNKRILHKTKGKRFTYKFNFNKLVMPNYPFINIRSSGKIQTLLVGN
As to conditions: protein: recombinant; tags: N-terminal GST; dsDNA, one strand shown. Put shortly:
as §1

For the next assay, the target named is ETV6 (Homo sapiens, UniProt P41212 1-452). As to conditions: protein: recombinant; tags: N-terminal GST; dsDNA, one strand shown. Put shortly: as §1
Chain of ETV6 (P41212 whole entry): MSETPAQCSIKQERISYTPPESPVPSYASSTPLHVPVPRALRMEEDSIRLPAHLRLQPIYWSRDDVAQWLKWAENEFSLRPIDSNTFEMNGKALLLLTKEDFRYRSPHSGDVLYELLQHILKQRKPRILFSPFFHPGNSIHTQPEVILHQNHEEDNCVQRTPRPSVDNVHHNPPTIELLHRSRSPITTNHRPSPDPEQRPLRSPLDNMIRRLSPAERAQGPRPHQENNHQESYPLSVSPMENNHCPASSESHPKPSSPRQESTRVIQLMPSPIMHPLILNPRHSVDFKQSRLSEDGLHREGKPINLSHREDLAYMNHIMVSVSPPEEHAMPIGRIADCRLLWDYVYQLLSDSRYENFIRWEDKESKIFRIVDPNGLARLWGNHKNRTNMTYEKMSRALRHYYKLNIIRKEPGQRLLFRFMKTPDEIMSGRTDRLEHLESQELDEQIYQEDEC

Chain of ELF4 (Q99607 whole entry): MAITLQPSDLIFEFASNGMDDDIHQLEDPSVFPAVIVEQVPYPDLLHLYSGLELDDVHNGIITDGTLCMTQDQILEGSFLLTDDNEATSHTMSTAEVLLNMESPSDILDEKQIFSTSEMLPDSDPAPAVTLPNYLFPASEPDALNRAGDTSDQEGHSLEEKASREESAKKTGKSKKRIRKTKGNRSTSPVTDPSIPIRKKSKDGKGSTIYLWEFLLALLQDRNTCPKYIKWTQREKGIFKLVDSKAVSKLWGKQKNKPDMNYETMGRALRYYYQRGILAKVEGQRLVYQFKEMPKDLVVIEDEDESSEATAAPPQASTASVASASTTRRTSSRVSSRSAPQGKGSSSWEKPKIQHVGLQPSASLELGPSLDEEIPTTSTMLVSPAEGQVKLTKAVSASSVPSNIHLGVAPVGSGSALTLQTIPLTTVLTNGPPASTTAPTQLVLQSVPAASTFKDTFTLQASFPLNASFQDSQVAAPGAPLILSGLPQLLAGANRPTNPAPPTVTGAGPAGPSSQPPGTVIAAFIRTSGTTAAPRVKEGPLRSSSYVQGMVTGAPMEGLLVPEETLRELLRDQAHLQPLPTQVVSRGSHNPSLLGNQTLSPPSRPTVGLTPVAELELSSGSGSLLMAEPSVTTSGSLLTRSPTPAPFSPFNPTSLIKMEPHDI
Chain of CRX (O43186 whole entry): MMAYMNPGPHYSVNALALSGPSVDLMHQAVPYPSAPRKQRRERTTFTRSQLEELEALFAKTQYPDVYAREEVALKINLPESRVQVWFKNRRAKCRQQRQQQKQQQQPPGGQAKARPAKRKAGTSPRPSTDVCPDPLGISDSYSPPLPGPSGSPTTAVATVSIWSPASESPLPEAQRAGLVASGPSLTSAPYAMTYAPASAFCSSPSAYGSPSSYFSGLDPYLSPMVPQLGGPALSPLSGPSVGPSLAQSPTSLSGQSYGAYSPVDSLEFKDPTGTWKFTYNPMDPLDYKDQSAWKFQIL
Chain of ETV1 (P50549 whole entry): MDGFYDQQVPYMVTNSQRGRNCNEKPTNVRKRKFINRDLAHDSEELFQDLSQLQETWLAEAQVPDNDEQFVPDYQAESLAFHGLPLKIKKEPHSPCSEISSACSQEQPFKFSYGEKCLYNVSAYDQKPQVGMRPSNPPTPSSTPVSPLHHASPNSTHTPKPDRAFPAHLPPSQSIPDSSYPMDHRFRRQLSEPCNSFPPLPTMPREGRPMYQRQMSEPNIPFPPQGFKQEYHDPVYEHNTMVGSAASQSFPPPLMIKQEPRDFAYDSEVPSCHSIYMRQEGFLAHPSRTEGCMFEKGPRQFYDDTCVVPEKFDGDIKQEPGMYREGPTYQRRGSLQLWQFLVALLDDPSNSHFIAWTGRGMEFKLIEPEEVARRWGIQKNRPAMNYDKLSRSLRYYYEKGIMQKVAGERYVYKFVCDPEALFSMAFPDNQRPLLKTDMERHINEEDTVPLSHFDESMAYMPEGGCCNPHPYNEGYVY
Chain of ETV5 (P41161 whole entry): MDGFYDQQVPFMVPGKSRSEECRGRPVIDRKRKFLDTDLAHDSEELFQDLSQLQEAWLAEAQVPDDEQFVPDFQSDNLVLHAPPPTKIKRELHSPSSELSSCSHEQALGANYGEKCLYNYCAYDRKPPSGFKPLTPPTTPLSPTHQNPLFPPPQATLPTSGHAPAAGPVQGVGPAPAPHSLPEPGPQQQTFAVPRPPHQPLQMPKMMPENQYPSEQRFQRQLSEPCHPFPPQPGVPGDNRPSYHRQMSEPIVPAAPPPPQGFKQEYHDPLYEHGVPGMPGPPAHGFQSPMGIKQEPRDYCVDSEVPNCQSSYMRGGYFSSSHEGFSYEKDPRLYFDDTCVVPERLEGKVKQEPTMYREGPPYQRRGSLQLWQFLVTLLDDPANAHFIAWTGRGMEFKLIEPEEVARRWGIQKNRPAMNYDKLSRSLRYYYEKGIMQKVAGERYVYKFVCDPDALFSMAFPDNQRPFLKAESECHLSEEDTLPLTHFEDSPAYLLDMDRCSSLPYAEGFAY
Chain of HSF1 (Q00613 whole entry): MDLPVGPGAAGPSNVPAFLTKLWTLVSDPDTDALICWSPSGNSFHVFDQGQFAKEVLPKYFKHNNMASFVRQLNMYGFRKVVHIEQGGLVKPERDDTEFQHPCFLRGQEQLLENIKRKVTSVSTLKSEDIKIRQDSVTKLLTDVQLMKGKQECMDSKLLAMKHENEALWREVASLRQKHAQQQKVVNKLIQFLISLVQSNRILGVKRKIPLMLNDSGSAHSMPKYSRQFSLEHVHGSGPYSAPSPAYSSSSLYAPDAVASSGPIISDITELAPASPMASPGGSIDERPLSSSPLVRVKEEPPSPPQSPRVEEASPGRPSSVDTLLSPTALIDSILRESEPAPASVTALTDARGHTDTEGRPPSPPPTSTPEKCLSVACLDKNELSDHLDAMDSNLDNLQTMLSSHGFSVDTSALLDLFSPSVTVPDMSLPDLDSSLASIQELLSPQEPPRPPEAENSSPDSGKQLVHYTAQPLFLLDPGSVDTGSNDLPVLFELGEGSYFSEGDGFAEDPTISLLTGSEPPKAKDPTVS

For the sequence TCACGC, the binding signal was 1.18 fold enrichment (6-mer frequency, TF over GST control) with FEV; 1.15 fold enrichment (6-mer frequency, TF over GST control) with ETV5; 1.08 fold enrichment (6-mer frequency, TF over GST control) with HSF1; 1.25 fold enrichment (6-mer frequency, TF over GST control) with SPIC; 1.16 fold enrichment (6-mer frequency, TF over GST control) with ELF4; 1.34 fold enrichment (6-mer frequency, TF over GST control) with ELK4. Besides, the binding signal is 1.26 fold enrichment (6-mer frequency, TF over GST control) with ETV2; 1.35 fold enrichment (6-mer frequency, TF over GST control) with ELF3; 1.02 fold enrichment (6-mer frequency, TF over GST control) with CRX; 1.13 fold enrichment (6-mer frequency, TF over GST control) with ETV1; 1.26 fold enrichment (6-mer frequency, TF over GST control) in the assay with ERF; 1.2 fold enrichment (6-mer frequency, TF over GST control) with ETV3L. The binding signal in the assay with ETS2 was 1.11 fold enrichment (6-mer frequency, TF over GST control); with SPDEF it was 1.12 fold enrichment (6-mer frequency, TF over GST control); with ETV7, 1.16 fold enrichment (6-mer frequency, TF over GST control); with ELF5 it was 1.15 fold enrichment (6-mer frequency, TF over GST control); with ETV3, 1.07 fold enrichment (6-mer frequency, TF over GST control); in the assay with ETV6, 1.15 fold enrichment (6-mer frequency, TF over GST control).
